Measurements as given in PubChem BioAssay AID624304 (Sanford-Burnham Center for Chemical Genomics, 2012).
Hit rate of the full screen: of about 360,000 compounds, about 1,800 (0.5%) were called active. Shown is part of a subset that was picked to be rich in actives. A number with no mark means an inactive call.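 Rule for the calls: active = interference check ratio from 0.5 to 1.5 plus GFP to RFP signal ratio inhibition reaching or exceeding a fixed threshold (cut at about 30% in these data, passing the limit was not always enough); inactive = the rest.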

Test: gst-4 reporter inhibition in live C. elegans – whole organism, uHTS, GFP/RFP fluorescence ratio, strain VP596, SKN-1 inhibitor project, primary screen (AID 624304)
Settings: C. elegans VP596 Pgst-4::GFP/RFP ratio, acrylamide-induced, 24 h; at 21.8 µM; stronger effect = higher value

Compared with `Cc1ccc(F)cc1NC(=O)CSCc1c(C)noc1C`, `Cc1ccc(C)c(NC(=O)COC(=O)c2nn(C)c(=O)c3ccccc23)c1` is higher in inhibition: -5.42% for the first, 0.693% for the second.

Going from `CCCCC1=CC2=CC(=O)C(C)(OC(=O)CC)C(=O)C2=CN1CCCOC(C)C` (stereo unspecified) to `COC(=O)CCCC1=CC2=C(c3ccccc3)C(=O)C(C)(OC(=O)C3CCCC3)C(=O)C2=CN1c1ccc(OC)cc1` (stereo unspecified), the inhibition falls from 19.4% to -4%.

Going from `Fc1cccc2ncnc(OCc3ccccc3)c12` to `CC(=O)c1ccccc1OCc1ccc(C(=O)c2ccccc2)cc1`, the inhibition rises from 3.79% to 12.8%.

Going from `OCC[C@H]1C[C@H](O)[C@@H](O)[C@]2(CCCCO2)O1` to `CC1CCN(C(=O)Cn2nnnc2CN2CCOCC2)CC1`, the inhibition falls from -7.25% to -17.8%.

Compared with `COc1cccc(NC(=O)CC(c2ccc(OC(C)C)cc2)c2ccccc2OC)c1` (stereo unspecified), `COc1cccc(NC(=O)C(Sc2nnnn2C)c2ccccc2)c1` (stereo unspecified) is higher in inhibition: -0.0853% for the first, 17.4% for the second.

First: COC(=O)c1ccc(COC(=O)c2c(C)nn(Cc3ccccc3Cl)c2Cl)o1
Second: CC(Oc1ccc(Cl)cc1)C(=O)OCC(=O)Nc1ncc(Cl)cc1Cl (stereo unspecified)
The inhibition of the first is lower: -0.292% for the first, 6.67% for the second.

Compared with `Cc1ccc(NC(=O)Cc2nc(COC(=O)C(C)NS(=O)(=O)c3ccc(C)cc3)cs2)cc1` (stereo unspecified), `COc1ccc(-c2c(C(C)=O)c(C)nc3sc4c(=O)n(-c5ccc(C)cc5)nnc4c23)cc1` is higher in inhibition: -10% for the first, 12.1% for the second.

First: CCS(=O)(=O)c1ccc2oc(SCC(=O)N3c4ccccc4CC3C)nc2c1 (stereo unspecified)
Second: CC1Cc2ccccc2N1C(=O)CSc1nnc(C2CC2)n1C (stereo unspecified)
The inhibition of the first is lower: -0.339% for the first, 8.36% for the second.

Going from `Cc1cc2c(cc1S(=O)(=O)NCc1ccc(Cl)cc1)OCC(=O)N2` to `CCOC(=O)C1=NNC2(c3ccc(Cl)cc3)C(=O)N(c3cc(C)cc(C)c3)C(=O)C12` (stereo unspecified), the inhibition rises from -19.4% to 14.5%.

Going from `COc1ccccc1N(CCOc1ccccc1)S(=O)(=O)c1ccccc1` to `COc1ccccc1OCC(=O)OCn1c(SC)nnc(C)c1=O`, the inhibition rises from 3.24% to 5.86%.

Compared with `Cc1nc2ncnn2c(C)c1CCC(=O)N1CCN(C(=O)c2ccco2)CC1`, `Cc1nc2c(-c3ccc(F)cc3)c(C)nn2c(C)c1CCC(=O)N1CCN(c2ccccn2)CC1` is higher in inhibition: -8.68% for the first, -5.8% for the second.

Going from `CCc1nc2c(OCC(=O)C(C)(C)C)cccn2c1N(C)C(=O)c1ccccc1F` to `CCc1c(SCCC(=O)O)nc2ccccc2c1C`, the inhibition falls from 15.8% to -7.29%.

Compared with `CC(Oc1ccc(Cl)cc1)C(=O)Nc1ncccn1` (stereo unspecified), `Cc1nccn1-c1ccc(NC(=O)[C@H]2O[C@@H](n3ccc(=O)[nH]c3=O)[C@H](O)[C@@H]2O)cc1` is lower in inhibition: 11.8% for the first, 1.64% for the second.

First: CC1CN(C(=O)CCC(=O)NCCCN2CCC(Cc3ccccc3)CC2)c2cc(Cl)ccc2O1 (stereo unspecified)
Second: O=C1CCC([N+](=O)[O-])C(c2ccccc2Br)N1 (stereo unspecified)
The inhibition of the first is higher: 14.9% for the first, 9.01% for the second.

With `Cc1ccc(F)cc1NC(=O)Cc1nn(C)c(=O)c2ccccc12` the inhibition was 35.7% (active).
In the case of `COC(=O)CCCC1=CC2=CC(=O)C(C)(OC(=O)c3cccs3)C(=O)C2=CN1CC(C)C` (stereo unspecified), the inhibition is reported as 41% (active).
With `Cc1nc2ccccc2cc1OCc1ccc(F)cc1` the inhibition was 90.3% (active).
With `COc1cccc(NC(=O)C(C)Oc2ccccc2)c1` (stereo unspecified) the inhibition was 51.2% (active).
For `CC1Cc2ccccc2N1C(=O)CSc1nc2ccccc2o1` (stereo unspecified), the inhibition was 30.1% (active).
In the case of `Cc1nc2nc(C)c(CCC(=O)N3CCN(c4ccccc4)CC3)c(C)n2n1`, the inhibition is reported as 35.7% (active).
In the case of `N#CC1=C(N)Oc2c(sc3ccccc23)C1c1ccco1` (stereo unspecified), the inhibition is reported as 35% (active).
For `CC(Oc1ccc(Cl)cc1)c1ccnn1S(C)(=O)=O` (stereo unspecified), the inhibition was 33.3% (active).
